Among the data in PubChem BioAssay (EPA / NIEHS) are outcome and AC50 values, retold here.

Calls of active or inactive are those of the source. The calls were made as follows: active = hit-call score of the fitted dose curve at least 0.9, where 1 is the maximum; inactive = score below 0.9.

The assay can be described thus: ATG_RORE_CIS: Attagene CIS-FACTORIAL HepG2 Assay for human RAR-related Orphan Receptor Element (RORE) (AID 2282959). The note with it: HepG2 Attagene cis-factorial RORE reporter, mRNA; actives raise or lower the signal. How it is done: ATG_CIS is a cell-based, multiplexed-readout assay that uses HepG2, a human liver cell line, with measurements taken at 24 hours after chemical dosing in a 24-well plate.ATG_RORE_CIS is one of 52 assay component(s) measured or calculated from the ATG_CIS assay. It is designed to make measurements of mRNA induction, a form of inducible reporter, as detected with fluorescence intensity signals by Reverse transcription polymerase chain reaction (RT-PCR) and Capillary electrophoresis technology.Data from the assay component ATG_RORE_CIS was analyzed into 1 assay endpoint. This assay endpoint, ATG_RORE_CIS, was analyzed with bidirectional fitting relative to DMSO as the negative control and baseline of activity. Using a type of inducible reporter, measures of mRNA for gain or loss-of-signal activity can be used to understand the reporter gene at the transcription factor-level as they relate to the gene RORA and RORB and RORC. Furthermore, this assay endpoint can be referred to as a primary readout, because this assay has produced multiple assay endpoints where this one serves a reporter gene function. To generalize the intended target to other relatable targets, this assay endpoint is annotated to the nuclear receptor intended target family, where the subfamily is orphan.
Human liver HepG2 cells are transiently transfected with multiple reporter transcription units (MRTUs) in 6-well plates using FuGene 6 reagent (Roche; 3 ml FuGene/1 mg DNA). The MRTU constructs are regulated by a cis-regulating element (promoter). […] A major difference between the CIS and TRANS system is that in CIS activities of endogenous TFs are measured, whereas the TRANS assay evaluates changes in activities of exogenous, chimeric NR-Gal4 proteins. […] At the end of 24 hour incubation, total RNA was isolated using TriZol reagent (Invitrogen). The isolated RNA is then reverse-transcribed using oligo(dT) primer and Mo-MLV reverse transcriptase (Invitrogen) with DNAse I (Ambion) treatment for 30 min. The one-tenth of the produced cDNA was amplified by PCR using Taq DNA polymerase (Invitrogen) and two reporter sequence-specific primers. The PCR products were fluorescently labeled by primer extension with 6-arboxyfluorescein (6-FAM) 5'-labeled reporter sequence-specific primer (2 min at 95 C, 20 s at 68 C and 10 min at 72 C) and these products were digested with 5U of HpaI (New England Biolabs) for 2h at 37 C. The fragments were purified using Qiaquick PCR columns (Qiagen), analyzed on an ABI 3130xL genetic analyzer (Applied Biosystems) with peak positions identified by using a set of X-rhodamine (ROX)-labeled MapMarker1000 molecular weight standards (BioVentures). The raw capillary electrophoresis data was processed using Attagraph software (Attagene).
On to `CCCCn1cc[n+](C)c1`, for which the result was inactive. `CCCCCCC1CCCC(=O)O1` (stereo not given): the concentration at half-maximal activity (AC50) (commonly the concentration giving half of the maximal activity seen) is 19.8 µM (active). For `OCCOCCOCCOCCOCCO`, the molecule was called inactive. As to `CC1(C)S[C@@H]2[C@H](NC(=O)[C@H](N)c3ccccc3)C(=O)N2[C@H]1C(=O)O`, the call was inactive. Still for that read-out and setting: under `O=C1NC(=O)[C@@H]2CC=CC[C@H]12` stands “inactive”; under `CCOC(=O)c1ccccc1`, “inactive”. The same measure, in the same setting: under `NCc1ccccc1` stands “inactive”; under `Cc1cc(O)cc(C)c1Cl`, “inactive”; under `CCC(C)=NO`, “inactive”. As for `CCCCCC[C@@H](O)C/C=C\CCCCCCCC(=O)O`, the AC50 is 100 µM (active).

For `CCCCOC(=O)COc1ccc(Cl)cc1Cl`, the molecule was called inactive. `C[C@H]1C[C@H]2[C@@H]3CCC4=CC(=O)C=C[C@]4(C)[C@@]3(F)[C@@H](O)C[C@]2(C)[C@@]1(O)C(=O)CO`: the outcome was inactive. Still for that read-out and setting: as for `O=C(O)/C=C/C(=O)O`, the entry is “inactive”; as for `CC[N+](CC)(CC(=O)Nc1c(C)cccc1C)Cc1ccccc1` (tested in a mixture with another compound), “inactive”. Same read-out and setting: as for `OCCN(CCO)c1cccc(Cl)c1`, the entry is “inactive”. In the case of `COC(=O)/C=C\C(=O)OC`, the call was inactive. Consider `O=S(=O)(O)c1cccc2ccccc12`, for which the molecule was classed as inactive. The same measure, in the same setting: under `CC/C=C\CC/C=C/C(OCC)OCC` stands “inactive”. As for `CCCCCCCC#N`, the molecule was called inactive.

As for `CN1CCCC1`, the call was inactive. Regarding `CCCC[N+]1(C)CCCC1`, the molecule was classed as inactive.

As for `NC(N)=Nc1nc(CSCCC(N)=NS(N)(=O)=O)cs1`, the outcome was inactive. On to `NC(=O)c1ccc([N+](=O)[O-])cc1Cl`, for which the call was inactive. On the same count and under the same terms, as for `COCCCN`, the entry is “inactive”.

`O=[N+]([O-])c1ccc2nc[nH]c2c1`: the result was inactive.

For the molecule `Cc1ccccc1S(=O)(=O)O`, the molecule was classed as inactive. As to `COc1cccc(OC)c1C(=O)O`, the outcome was inactive. Regarding `C/C=C(\C)C(=O)OCC/C=C\CC`, the call was inactive. The same measure, in the same setting: under `Cc1cc2nc3c(=O)[nH]c(=O)nc-3n(C[C@H](O)[C@H](O)[C@H](O)CO)c2cc1C` stands “inactive”; under `CCO[Si](CCCN)(OCC)OCC`, “inactive”; under `C=CC(C)(CCC=C(C)C)OC(=O)c1ccccc1` (stereo not given), “inactive”. Take `OCCc1ccccn1`: the molecule was classed as inactive. For the molecule `Clc1ccc(Sc2cc(Cl)c(Cl)cc2Cl)cc1`, the molecule was classed as inactive.

Regarding `Nc1nnc(-c2ccc([N+](=O)[O-])o2)o1`, the molecule was called inactive. For the molecule `Cc1cc(C)c(S(=O)(=O)O)cc1N=Nc1cc(S(=O)(=O)O)c2ccccc2c1O`, the molecule was called inactive. Consider `CCCCCCC1CCC(=O)O1` (stereo not given), for which the result was inactive. As for `O=C(O)Cc1c[nH]c2ccccc12`, the call was inactive. Take `O=C(CC(C(=O)OC1CCCCC1)S(=O)(=O)O)OC1CCCCC1` (stereo not given): the result was inactive.

With `CC1=CCCC(C)(C)C12CCC(C)O2` (stereo not given), the call was inactive.

For the molecule `C=C1CC[C@H]2C[C@@H]1C2(C)C`, the call was inactive.
